Hits are enriched below; roughly 9.5% of the tested compounds scored in any of these assays.
RE007 growth inh = less growth of the S. pombe RE007 Vpr strain | S. pombe RE007 Vpr strain, BacTiter-Glo ATP luminescence, 24 h | Potency, µM (titrated, usually from 92.2 µM), without a hit: at the highest dose activity change, negative = less growth, most hits filed as inhibitors | 360,000 tested, 0.21% active; active = well fitted falling curve with a large enough effect; inconclusive = small, poorly fitted or top-dose-only effect; inactive = no such curve, though single readings can be large or run the other way; note: % is set by controls: 0 for no effect and ±100 for the full control effect; nearly all actives have a fitted effect of over 50% in size
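Fission yeast strain RE007, carrying one chromosomally integrated HIV-1 vpr copy, was seeded at OD 0.01 in PMG+AL medium with 23 nL pinned compound. After 24 h at 30 °C and 99% humidity, viability was read by BacTiter-Glo luminescence.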
NS1 function inh = inhibitors of influenza NS1 protein function | AID 2326 | Potency, µM (top dose mostly 46.1 µM), for inactives: at the highest dose activity, positive = more growth | 270,000 tested, 0.4% active; calls by dose curve; note: actives are rising curves; nearly all actives have a fitted effect of over 50% in size
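S. cerevisiae expressing influenza A NS1, grown in glucose, washed, then diluted 1:100 into pH 6.0 -URA galactose medium with 23 nl compound. Growth recovery read as OD600; NS1-free strain serves as control.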
Pf growth 96h = P. falciparum growth inhibition at 96 hour, primary screen for plastid delayed-death inhibitors; P. falciparum luciferase reporter growth, 96 h; Potency, µM (top dose mostly 28.7 µM), without a hit: at the top dose activity change, negative = inhibition, usual class: inhibitors; 320,000 tested, 6.9% active; AID 504834; note: % is set by controls: 0 for no effect and ±100 for the full control effect
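Luminescence readout: decreased luciferase signal marks inhibited growth of reporter-expressing P. falciparum in infected red cells (2% hematocrit, 0.05% parasitemia final), exposed to compound two generations (96 h, 37 C, 5% CO2).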
SARS PLpro yeast = SARS-CoV PLP inhibition in yeast; AID 485353; Potency, µM (highest dose often 32.9 µM), inactives show at the highest dose activity, positive = growth rescue, actives largely listed as activators; S. cerevisiae expressing SARS-CoV PLpro, growth rescue; 330,000 tested, 0.19% active; calls by dose curve; note: 0% is about no effect; nearly all actives have a fitted effect of over 55% in size
Pf growth 48h = inhibits P. falciparum growth in the first generation, 48 h; P. falciparum luciferase growth in erythrocytes, 48 h; Potency, µM (series often up to 28.7 µM), without a hit: top-dose activity change, negative = inhibition, most hits filed as inhibitors; AID 504832; 310,000 tested, 5.9% active; note: % is set by controls: 0 for no effect and ±100 for the full control effect
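Read-out is firefly luciferase luminescence from an integrated reporter in P. falciparum, so falling signal marks reduced parasite growth. Infected erythrocytes were at 2% hematocrit and 0.1% parasitemia (final) in Albumax-supplemented RPMI 1640.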
* marks the source's active call; other numbers are inactive results; ? = inconclusive; nt = not tested or not shown; [ ] = another dose, or the depositor's remark. Unless noted, calls come from the whole dose curve; as a rule, active = well fitted inhibition curve with a large enough effect; inconclusive = small, poorly fitted or top-dose-only effect, or another doubt; inactive = no such curve, though single readings can be large or run the other way. Potency is the fitted concentration of half-maximal effect.

SMILES | RE007 growth inh | NS1 function inh | Pf growth 96h | SARS PLpro yeast | Pf growth 48h
Cc1nn2c(NCCN3CCOCC3)c3c(nc2c1-c1ccccc1)CCCC3 | -20% | -4% | 13µM* | 0% | ?
Cc1cccc(-c2nc(C#N)c(NC3CCCCC3)o2)c1 | -14% | -7% | 4.7µM* | -3% | 64%
CCOC(=O)[C@@H]1[C@H]2COc3ccc(Br)cc3[C@H]2N2C(=O)N(c3ccc(C)cc3)C(=O)[C@]12C | 12% | 23% | 12µM* | -1% | ?
CC(=O)Nc1ccc(-c2cc(-c3ccccc3)nc(-c3ccccc3)n2)cc1 | 18% | 6% | 1.3µM* | 10% | ?
Cc1onc(-c2ccccc2Cl)c1C(=O)Nc1ccc(-c2nnc3n2CCCCC3)cc1 | 8% | -3% | nt | 1% | 9.3µM*
Cc1ccc(Cl)cc1N1CCN(Cc2nnnn2C2CCCCC2)CC1 | 27% | -61% | ? | -8% | ?
COc1cccc(C(=O)NNc2c3ccccc3nc3ccccc23)c1 | -6% | -2% | 12µM* | 0% | ?
Cc1cccc(-n2nc(C(=O)c3ccco3)cc(-c3nc4ccccc4[nH]3)c2=N)c1 | -21% | 12% | ? | 3% | ?
COc1ccc2c(c1)OC[C@H]1[C@H]2N2C(=O)CN(CCc3c[nH]c4ccccc34)C(=O)[C@@]2(C)[C@H]1c1ccccc1 | -7% | nt | 4.7µM* | 2% | 12µM*
Cn1c(COc2ccccc2)nnc1SCc1nc2ccccc2[nH]1 | 14% | 12% | 1.5µM* | ? | -14%
OC(c1ccc(Cl)c(Cl)c1)c1ncc(-c2ccccc2F)[nH]1 (stereo unspecified) | -26% | nt | nt | nt | nt
c1csc(C2C3=C(Nc4ncnn42)c2ccccc2OC3)c1 (stereo unspecified) | -18% | -5% | 13µM* | -3% | ?
CC(CC(=O)O)(CC(=O)O)c1ccccc1 | nt | 6% | nt | nt | nt
CC1CCN(C(=O)C2CCCN2S(=O)(=O)c2ccc(Cl)cc2)CC1 (stereo unspecified) | 20% | 3% | ? | 4% | -5%
CCOc1ccc2nc(NC(=O)c3ccoc3C)sc2c1 | 10µM* | -47% | -14% | -16% | -53%
O=C1[C@@H]2[C@@H]3C[C@@H]([C@H]4ON=C(c5ccc(Cl)cc5)[C@@H]34)[C@@H]2C(=O)N1C1CCCCC1 | 10% | -3% | 10µM* | -46% | 25%
CCN(CC)C(=O)CSc1ncnc2c1nnn2-c1ccc(F)cc1 | 3% | 7% | 11% | 4% | 2%
COc1ccc(-n2nc(C(=O)NCC(=O)Nc3cc(C)ccc3OC)c3ccccc3c2=O)c(OC)c1 | -5% | 29% | ? | -1% | 12µM*
CS(=O)(=O)n1nc(OC(=O)c2cc(Br)ccc2Cl)cc1N | 2% | nt | -33%[5.75 µM] | -1% | -8%
COc1ccc(OC)c(NC(=O)/C=C/c2ccc(S(=O)(=O)N3CCOCC3)cc2)c1 | 0% | nt | 2.9µM* | 0% | 12µM*
Cn1c(Oc2ccc(Cl)cc2)c(C=O)c2ccccc21 | -7% | -64% | 9.3µM* | -2% | ?
COc1ccc(NC(=O)NNC(=O)c2ccccc2-n2cccc2)cc1OC | 1% | 4% | ? | 2% | 1%
CCCn1c(SCC(=O)N2CCCCC2)nnc1C(C)C | 8% | 1% | 13% | -1% | 14%
O=[N+]([O-])c1ccc(Cc2ccccn2)cc1 | 5% | nt | ? | -8% | -3%
CCOC(=O)c1c(C)[nH]c(C)c1C(=O)COC(=O)/C=C/c1cccc(F)c1 | -11% | -18% | ? | 14% | ?
SMILES | RE007 growth inh | NS1 function inh | Pf growth 96h | SARS PLpro yeast | Pf growth 48h
O=C1NC2=C(C(=O)OC2)C(c2ccc(OC(F)(F)F)cc2)N1 (stereo unspecified) | -11% | -48% | 0% | 0% | -2%
COc1cc(C=O)cc(OC)c1OS(=O)(=O)c1ccc(NC(C)=O)cc1 | -3% | 0% | 4.1µM* | -2% | 28%
OC[C@@H]1CN(Cc2ccc3c(c2)OCO3)C[C@H](n2cnc3c(NC4CCC4)ncnc32)O1 | 4% | nt | nt | nt | nt
CCCc1nc2cc3c(cc2[nH]1)n(C)c(=O)n3C | -11% | 4% | -23% | -2% | -12%
CN(Cc1ccccc1)C(=O)c1[nH]cnc1C(=O)N[C@@H](CCCCNC(=O)OC(C)(C)C)C(=O)OC(C)(C)C | -11% | 6% | 8.3µM* | -1% | ?
CC(C)[C@@]1(c2ccc(Cl)cc2)ON(c2ccccc2C(F)(F)F)C1=O | nt | nt | 2.3µM* | -11% | 2.1µM*
COc1ccc(-c2cc(C(=O)Nc3ccc(F)cc3F)no2)cc1 | 5% | -2% | ? | 12% | nt
O=c1c2ccccc2sc2nc(C3CCCCC3)n(Cc3ccco3)c(=O)c12 | 2% | -45% | 6.6µM* | -4% | 1.7µM*
Cc1cc(C(=O)CCl)c(C)n1CCc1ccc(F)cc1 | 19% | nt | ? | 22% | ?
Cc1ccc(NC2CCCN(C(=O)CSc3ccncc3)C2)cc1C (stereo unspecified) | -1% | 11% | 13µM* | -3% | -25%
O=C(NC1CCCCC1)N1CCCC(c2nc(-c3cccs3)no2)C1 (stereo unspecified) | 1% | -2% | -20% | -7% | -5%
O=C(CNC(c1ccccc1)c1ccccc1)Nc1cc([N+](=O)[O-])ccc1Cl | 31% | -30% | 13µM* | -1% | ?
C[C@H](NC(=O)[C@@H]1CSC2c3ccccc3C(=O)N21)C(=O)NCc1c(F)cccc1Cl (stereo partly specified) | 0% | -7% | 12µM* | 0% | ?
NC(=O)CSc1nnc(CSc2ncccn2)n1-c1ccccc1 | -1% | nt | 13µM* | -1% | 8%
COc1ccc(-c2ccc([C@H]3[C@@H]4C=CCC[C@@]4(C)C(=O)N3Cc3ccccc3)c(F)c2)cc1 | 19% | -6% | ? | -4% | ?
CC1CCCC2(C1)NC(=S)N(c1ccccc1)N2 (stereo unspecified) | 164% | -15% | 66% | -18% | 39%
COc1cc(C=O)c(Br)cc1OCC(=O)NCCc1ccccc1 | 0% | -15% | 28% | -2% | -11%[5.75 µM]
CSc1ccccc1-c1nc(-c2ccncc2)no1 | -5% | -39% | -26% | -2% | nt
CCOC(=O)c1c2c(n(Cc3ccccc3)c1C)C(=O)C(=O)c1ccccc1-2 | -19% | nt | nt | nt | nt
N#Cc1ccc(OC(=O)C2CCN(C3=NS(=O)(=O)c4ccccc43)CC2)cc1 | 17% | nt | -9% | 1% | -7%
COc1ccc(OCC(O)Cn2c(=N)n(Cc3ccccc3)c3ccccc32)cc1 (stereo unspecified) | 11% | -4% | ? | -1% | ?
CCc1ccc(/C=N/n2c(COc3ccccc3)n[nH]c2=S)cc1 | 16% | 1% | 6% | -3% | 8%
NC(=O)c1ccc(OCC(F)(F)C(F)(F)C(F)(F)C(F)(F)C(F)(F)C(F)F)cc1 | 0% | -5% | 12µM* | -16% | 7%
